Inconclusive results are not listed. Calls of active or inactive are those of the source. The calls were made as follows, unless noted: active = hit-call score of the fitted dose curve at least 0.9, where 1 is the maximum; inactive = score below 0.9.
Legend:
[1] = CCTE_Mundy_HCI_hNP1_Casp3_7: CCTE's Caspase-Glo 3/7 Assay in human neuroprogenitor cells for Apoptosis, Mundy Lab (AID 2284240)
Summary of the method: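 Neuroepithelial-lineage stem cells from WA09 embryonic cells were treated with chemicals after 40–44 h of culture. Twenty-four hours later, caspase-3/7 activation was detected luminescently after a 30 min room-temperature reagent step, with DMSO as baseline.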

[2] = CCTE_Mundy_HCI_hNP1_CellTiter: CCTE's Cell Titer-Glo 2 Assay in human neuroprogenitor cells for Viability, Mundy Lab (AID 2284241; active = hit-call score of the fitted dose curve at least 0.9, where 1 is the maximum)
Summary of the method: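 Measures ATP content in human neural progenitors derived from WA09 embryonic cells. Read-out at 26.5 hours after dosing, with DMSO serving as the negative control and baseline.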

[3] = CCTE_Mundy_HCI_iCellGluta_NOG_NeuriteCount: CCTE's Neurite Outgrowth Assay in iCellGluta cells for Neurite Count, Mundy Lab (AID 2284342; active = hit-call score of the fitted dose curve at least 0.9, where 1 is the maximum;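 also: chemical exposure about 48 hours starting 2 hours after plating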)
[4] = CCTE_Padilla_ZF_Score.Craniofacial: CCTE's 144 Hour Post-fertilization zebrafish Assay Score for Craniofacial Malformation, Padilla Lab (AID 2284405)
Summary of the method: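 Wild-type zebrafish embryos (with chorions), one per well in 10% Hanks', were dosed at 6–8 hpf in sealed plates and kept at 26C. They were rinsed at 5 dpf. At 6 dpf two blinded assessors scored craniofacial malformations by brightfield stereomicroscopy.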

[5] = CCTE_Padilla_ZF_Score.Edema: CCTE's 144 Hour Post-fertilization zebrafish Assay Score for Edema Malformation, Padilla Lab (AID 2284406)
Summary of the method: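 Wild-type zebrafish embryos, one per well in Hanks' solution, dosed at 6-8 hpf, sealed and reared at 26C on a 14:10 h cycle; rinsed on 5 dpf. At 6 dpf, blinded assessors scored edema by stereomicroscopy.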

[6] = CCTE_Padilla_ZF_Score.Spine: CCTE's 144 Hour Post-fertilization zebrafish Assay Score for Spine Malformation, Padilla Lab (AID 2284407)
Summary of the method: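 Wild-type zebrafish embryos, one per well in Hanks' solution, dosed at 6–8 hpf in sealed plates at 26C, 14:10 h light:dark; rinsed at 5 dpf. Two blinded assessors scored spinal defects by stereomicroscopy at 6 dpf; fitted versus DMSO.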

[7] = CCTE_Padilla_ZF_Score.Swim_bladder: CCTE's 144 Hour Post-fertilization zebrafish Assay Score for Swim Bladder Malformation, Padilla Lab (AID 2284408)
Summary of the method: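 Wild-type zebrafish embryos, one per well in 10% Hanks', dosed at 6–8 hpf, sealed, reared at 26C and rinsed at 5 dpf. Blinded assessors scored uninflated swim bladder by stereomicroscopy at 6 dpf, relative to DMSO.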

[8] = CCTE_Padilla_ZF_Score.Position: CCTE's 144 Hour Post-fertilization zebrafish Assay Score for Position, Padilla Lab (AID 2284409)
Summary of the method: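 Wild-type zebrafish embryos (with chorions) exposed singly from 6–8 hpf in sealed wells of Hanks' solution at 26C, rinsed at 5 dpf. At 6 dpf, blinded assessors scored abnormal water-column position by brightfield stereomicroscopy, relative to DMSO.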

[9] = CCTE_Padilla_ZF_Score.Living: CCTE's 144 Hour Post-fertilization zebrafish Assay Score for Viability, Padilla Lab (AID 2284410);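 also: larval death at 6 dpf judged by absent heartbeat or coagulation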
Summary of the method: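 Wild-type zebrafish embryos were exposed singly from 6–8 hpf in sealed wells of Hanks' solution at 26C, then rinsed at 5 dpf. At 6 dpf, blinded assessors scored mortality (no heartbeat or coagulation) by stereomicroscopy, fitted against DMSO.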

[10] = CCTE_Padilla_ZF_Score.General: CCTE's 144 Hour Post-fertilization zebrafish Assay Score for General Malformation, Padilla Lab (AID 2284411)
Summary of the method: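 Wild-type zebrafish embryos were plated singly at 6-8 hpf in 10% Hanks' and exposed in sealed wells at 26C until rinsed on 5 dpf. At 6 dpf two blinded assessors scored mortality, hatching and malformations by stereomicroscopy; gain-of-signal versus DMSO.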

[11] = CCTE_Padilla_ZF_Score.Tail: CCTE's 144 Hour Post-fertilization zebrafish Assay Score for Tail Malformation, Padilla Lab (AID 2284414)
Summary of the method: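 Wild-type zebrafish embryos, one per well in 200 uL 10% Hanks', dosed at 6-8 hpf, sealed, and kept at 26 C on a 14:10 h light cycle. Chemical was rinsed out at 5 dpf. Blinded brightfield scoring of tail defects followed at 6 dpf.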

[12] = CCTE_Padilla_ZF_Score.Blood_pooling: CCTE's 144 Hour Post-fertilization zebrafish Assay Score for Blood Pooling, Padilla Lab (AID 2284415)
Summary of the method: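 Wild-type outbred zebrafish embryos, one per well in 10% Hanks', exposed from 6–8 hpf in sealed plates at 26C on 14:10 h light:dark, rinsed at 5 dpf. Blinded stereomicroscope scoring of blood pooling at 6 dpf; gain-of-signal versus DMSO.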

[13] = CCTE_Padilla_ZF_Score.Any: CCTE's 144 Hour Post-fertilization zebrafish Assay Score for Any Mortality or Malformation, Padilla Lab (AID 2284416)
Summary of the method: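 Wild-type zebrafish embryos with chorions, one per well in 10% Hanks' from 6–8 hpf, dosed in sealed plates at 26 C, 14:10 h light:dark; rinsed at 5 dpf; blinded scoring at 6 dpf for death or malformation, versus DMSO.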

Measured: outcome

O=C(CC(=O)C(F)(F)F)C(F)(F)F
inactive: [1] | [2] | [3] | [4] | [5] | [6] | [7] | [8] | [9] | [10] | [11] | [12] | [13]
